Experiment [1] in a line: qHTS Screen of the MIPE 4.0 Collection Against Ewings Sarcoma (TC32) (AID 1259256). Also: nearly all actives have a fitted effect of over 45% in size. Also: potency is read from the fitted curve at half-maximal effect. Summed up: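 CellTiter-Glo luminescence after 48 h compound exposure (titration) gave viability; percent activity used DMSO-treated cells as no inhibition and medium-only wells as full inhibition. Cells grown in RPMI/5% FBS, dosed 4 h post-seeding.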
A general note: In qHTS, concentration-response curves come from the screen itself.

Experiment [2] can be described thus: Identifying Small Molecule Inhibitors of Pancreatic Cancer Stem Cells (SN12C, Spheroid) (AID 1259360). Also: potency is read from the fitted curve at half-maximal effect. Conditions: Potency: SN12C spheroid viability. Summed up:
(§1)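 Pre-formed 14-day tumor spheroids or adherent cells dosed and incubated 48 h, 37C, 5% CO2. Viability assessed by CellTiter-Glo.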

The nature of experiment [3]: P-glycoprotein substrates identified in KB-8-5-11 adenocarcinoma cell line, qHTS therapeutic library screen (AID 1346987). Also: nearly all actives have a fitted effect of over 65% in size. Also: potency is read from the fitted curve at half-maximal effect. The method, boiled down:
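P-gp-mediated resistance screen: KB-8-5-11 cells treated 72 h with compounds in dose-response. CellTiter-Glo viability.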

The nature of experiment [4]: NS1 protein of Zika virus - qHTS assay to identify small molecule inhibitors in human HEK 293 cells (AID 1347053). Also: nearly all actives have a fitted effect of over 55% in size. Also: potency is read from the fitted curve at half-maximal effect. Summed up:
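Following 20 h seeding, HEK 293 cells took compound, then 1 h later ZIKV MR766 (MOI = 0.5). Incubation ran 24 h at 37 C before TR-FRET detection of NS1; a drop in signal indicates inhibition.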

Experiment [5] is described as follows: Identifying Small Molecule Inhibitors of Pancreatic Cancer Stem Cells (SN12C, Adherent) (AID 1259358).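 Also: cell survival measured after 48 h of compound exposure.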 Also: potency is read from the fitted curve at half-maximal effect. Summed up:
(§2)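 Cytotoxicity read by CellTiter-Glo luminescence after 48 h compound exposure at 37C; percent activity scaled between DMSO-treated cells and cell-free wells. Spheroid formats used cells pre-formed 14 days in stem cell media on hydrogel.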

Experiment [6] can be described thus: Identifying Small Molecule Inhibitors of Pancreatic Cancer Stem Cells (A278, Adherent) (AID 1259361). Also: nearly all actives have a fitted effect of over 35% in size. The method, boiled down:
as §2

Experiment [7] in a line: qHTS of pediatric cancer cell lines to identify multiple opportunities for drug repurposing: Primary screen for TC32 cells (AID 1347089). Also: nearly all actives have a fitted effect of over 60% in size. Also: potency is read from the fitted curve at half-maximal effect. Summed up: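 Luminescent CellTiter-Glo read-out of metabolically active TC32 cells after 48 h compound exposure. Primary: MIPE 11-point, 0.78 nM–46 µM; NPC 8-point, 0.59 nM–46 µM. Confirmatory: 11-point dilutions.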
The nature of experiment [8]: Natriuretic polypeptide receptor (hNpr1) antagonism - Pilot counterscreen GloSensor control cell line (AID 1347045; calls by dose curve; also: series mostly up to about 38 µM). Summed up:
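This counterscreen uses HEK293 cells expressing the GIP/pGS-40F cGMP biosensor. Compound-treated cells are challenged with 50 uM sodium nitroprusside, and the luciferase signal is compared before and after stimulation.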
Background: Counterscreens check selectivity or assay interference.

Experiment [9] has as its target Atrial natriuretic peptide receptor 1 (Homo sapiens) (UniProt P16066). Nature of the experiment: Natriuretic polypeptide receptor (hNpr1) antagonism - Pilot screen (AID 1347049; calls by dose curve;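 also: agonist-evoked cGMP luminescence read 20 min after hNppA addition; series mostly up to about 58 µM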). The method, boiled down:
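Readout is cGMP-driven firefly luciferase luminescence in HEK293 cells carrying hNpr1 and a PDE5-domain GloSensor, read before and 20 min after 0.1 nM hNppA stimulation. Cells had 2% substrate reagent for 2 h and test compound for 30 min.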

The target of experiment [10] is T1, Tyrosine-protein phosphatase non-receptor type substrate 1 (Homo sapiens) + Leukocyte surface antigen CD47 (Homo sapiens) (UniProt P78324+Q08722). Nature of the experiment: CD47-SIRPalpha protein protein interaction - Alpha assay qHTS validation (AID 1347059).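 Also: bead proximity luminescence from CD47 binding SIRPalpha after compound preincubation with SIRPalpha.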 The method, boiled down: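 Binding is measured by AlphaScreen proximity: Ni-NTA acceptor beads capture His-CD47, streptavidin donor beads capture biotin-SIRPalpha. Each of three additions (SIRPalpha with compound, CD47, beads) incubates 30 min at room temperature protected from light.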
T1 sequence (P78324 whole entry, looked up): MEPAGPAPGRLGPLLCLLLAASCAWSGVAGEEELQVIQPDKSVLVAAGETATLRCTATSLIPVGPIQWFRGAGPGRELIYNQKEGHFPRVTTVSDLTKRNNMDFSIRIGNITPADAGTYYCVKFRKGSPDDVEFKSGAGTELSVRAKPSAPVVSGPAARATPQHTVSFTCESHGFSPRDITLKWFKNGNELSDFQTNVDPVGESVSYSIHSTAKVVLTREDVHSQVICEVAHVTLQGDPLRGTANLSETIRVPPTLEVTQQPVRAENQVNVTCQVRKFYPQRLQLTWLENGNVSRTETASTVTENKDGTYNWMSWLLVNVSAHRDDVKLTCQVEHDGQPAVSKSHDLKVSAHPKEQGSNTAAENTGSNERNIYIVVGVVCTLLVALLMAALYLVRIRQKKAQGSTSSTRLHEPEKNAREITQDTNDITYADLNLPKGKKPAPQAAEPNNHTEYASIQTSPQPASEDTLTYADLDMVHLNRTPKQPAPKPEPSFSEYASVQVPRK
T1 sequence (Q08722 whole entry, looked up): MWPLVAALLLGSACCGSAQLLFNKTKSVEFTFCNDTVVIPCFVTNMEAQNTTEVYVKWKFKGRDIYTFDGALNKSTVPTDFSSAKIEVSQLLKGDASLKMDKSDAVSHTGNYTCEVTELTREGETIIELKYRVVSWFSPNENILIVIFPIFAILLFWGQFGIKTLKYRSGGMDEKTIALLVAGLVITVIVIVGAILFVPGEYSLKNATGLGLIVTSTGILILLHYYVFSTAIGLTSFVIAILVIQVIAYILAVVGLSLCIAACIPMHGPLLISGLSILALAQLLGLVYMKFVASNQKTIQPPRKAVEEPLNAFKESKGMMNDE

Experiment [11] deals with Parathyroid hormone/parathyroid hormone-related peptide receptor (Homo sapiens) (UniProt Q03431). Nature of the experiment: qHTS for PTHR1 Agonists: Optimization Screen against the NCGC LOPAC library (AID 1347079).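 Also: GloSensor cAMP luminescence in HEK-293 GP2 cells expressing human PTHR1 with IBMX.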 The method, boiled down:
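Compounds were tested across a qHTS titration. PTHR1-expressing GP2 cells report cAMP rises via GloSensor luminescence after 1 hr compound exposure at 37C with IBMX present.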

The nature of experiment [12]: Identifying Small Molecule Inhibitors of Pancreatic Cancer Stem Cells (Panc1, Adherent) (AID 1259362).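 Also: compound exposure lasted 48 h before the viability read.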 Conditions: Potency: viability. The method, boiled down: as §1
The target in experiment [13] is T1, Tyrosine-protein phosphatase non-receptor type substrate 1 (Homo sapiens) + Leukocyte surface antigen CD47 (Homo sapiens). In words: CD47-SIRPalpha protein protein interaction - LANCE assay qHTS validation (AID 1347057; active = well fitted curve in the direction sought with a large enough effect in the signal ratio, with a control signal flat, not every such curve was filed as active; the % refers to the signal ratio; also: series mostly up to about 38 µM). Summed up: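 First, His-tagged CD47 and Eu-labelled anti-His antibody met the compound for 30 min; next, site-specifically biotinylated SIRPalpha was added for 30 min; finally streptavidin-APC was added before reading the TR-FRET ratio.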

For experiment [14] the target is unchanged. In words: CD47-SIRPalpha protein protein interaction - HTRF assay qHTS validation (AID 1347058; active = well fitted curve in the direction sought with a large enough effect in the signal ratio, not every such curve was filed as active; the % refers to the signal ratio;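 also: recombinant soluble extracellular CD47 with His tag and biotinylated SIRPalpha domains; series mostly up to about 38 µM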). Summed up: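 TR-FRET read (Ch1/Ch2 ratio) of soluble extracellular CD47 and Avi-biotinylated SIRPalpha domains in PBS pH 7.4 with 0.05% IGEPAL; 7-point compound titration. Sequential 30 min room-temperature steps; non-biotinylated SIRPalpha as control inhibitor.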
For orientation: TR-FRET usually uses a lanthanide donor and a delayed reading to cut background.

Experiment [15] in a line: Identifying Small Molecule Inhibitors of Pancreatic Cancer Stem Cells (Panc1, Spheroid) (AID 1259359).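 Also: potency is read from the fitted curve at half-maximal effect; compound exposure lasted 48 h before reading.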 The method, boiled down:
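Spheroids grown 14 days in stem cell media on hydrogel-coated nonadherent plates; 2D lines seeded directly. Compounds added after 4 h attachment, 48 h at 37C, 5% CO2; CellTiter-Glo luminescence normalized to DMSO (no inhibition) and no-cell wells (full inhibition).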

SMILES strings stand for the structures. Values joined by “and” are separate entries in the source; they are usually repeats but may differ in a detail not shown here. Identical values can stand only once. Inconclusive results are not listed. Active and inactive are the calls of the source. Unless noted, calls follow the shape of the dose curve; as a rule, active = well fitted curve in the direction sought with a large enough effect; inconclusive = small, poorly fitted or top-dose-only effect, or another doubt; inactive = no such curve, though single readings can be large; an effect the other way counts as inactive or inconclusive.

Atrial natriuretic peptide receptor 1 (Homo sapiens), sequence (P16066 whole entry, looked up): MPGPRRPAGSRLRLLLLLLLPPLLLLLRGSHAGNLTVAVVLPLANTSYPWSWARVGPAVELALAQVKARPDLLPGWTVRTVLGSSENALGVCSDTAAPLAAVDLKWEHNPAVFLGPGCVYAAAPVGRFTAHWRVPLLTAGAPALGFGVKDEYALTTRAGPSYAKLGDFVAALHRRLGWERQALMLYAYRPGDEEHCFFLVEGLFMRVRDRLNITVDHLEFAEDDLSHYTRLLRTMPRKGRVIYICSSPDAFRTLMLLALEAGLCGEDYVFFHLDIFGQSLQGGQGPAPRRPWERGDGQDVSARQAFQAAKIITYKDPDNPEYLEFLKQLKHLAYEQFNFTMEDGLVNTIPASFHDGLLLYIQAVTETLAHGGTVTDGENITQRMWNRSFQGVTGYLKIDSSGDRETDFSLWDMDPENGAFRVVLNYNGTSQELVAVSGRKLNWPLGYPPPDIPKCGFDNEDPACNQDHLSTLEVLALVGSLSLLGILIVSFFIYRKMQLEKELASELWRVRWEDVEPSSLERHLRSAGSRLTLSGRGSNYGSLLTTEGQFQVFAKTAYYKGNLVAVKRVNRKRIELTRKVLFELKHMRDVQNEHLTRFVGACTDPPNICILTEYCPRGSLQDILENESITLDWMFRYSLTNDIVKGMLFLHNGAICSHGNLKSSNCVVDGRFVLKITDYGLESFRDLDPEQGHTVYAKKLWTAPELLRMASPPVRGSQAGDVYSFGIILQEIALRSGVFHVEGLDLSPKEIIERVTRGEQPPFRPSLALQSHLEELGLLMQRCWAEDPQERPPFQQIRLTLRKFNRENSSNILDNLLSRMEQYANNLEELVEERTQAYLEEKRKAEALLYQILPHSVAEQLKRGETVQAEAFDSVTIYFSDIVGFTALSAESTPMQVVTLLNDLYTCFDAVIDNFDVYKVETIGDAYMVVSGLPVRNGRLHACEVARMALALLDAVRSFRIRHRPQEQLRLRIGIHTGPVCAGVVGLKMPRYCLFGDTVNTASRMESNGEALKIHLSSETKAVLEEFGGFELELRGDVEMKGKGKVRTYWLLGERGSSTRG
Parathyroid hormone/parathyroid hormone-related peptide receptor (Homo sapiens), sequence (Q03431 whole entry, looked up): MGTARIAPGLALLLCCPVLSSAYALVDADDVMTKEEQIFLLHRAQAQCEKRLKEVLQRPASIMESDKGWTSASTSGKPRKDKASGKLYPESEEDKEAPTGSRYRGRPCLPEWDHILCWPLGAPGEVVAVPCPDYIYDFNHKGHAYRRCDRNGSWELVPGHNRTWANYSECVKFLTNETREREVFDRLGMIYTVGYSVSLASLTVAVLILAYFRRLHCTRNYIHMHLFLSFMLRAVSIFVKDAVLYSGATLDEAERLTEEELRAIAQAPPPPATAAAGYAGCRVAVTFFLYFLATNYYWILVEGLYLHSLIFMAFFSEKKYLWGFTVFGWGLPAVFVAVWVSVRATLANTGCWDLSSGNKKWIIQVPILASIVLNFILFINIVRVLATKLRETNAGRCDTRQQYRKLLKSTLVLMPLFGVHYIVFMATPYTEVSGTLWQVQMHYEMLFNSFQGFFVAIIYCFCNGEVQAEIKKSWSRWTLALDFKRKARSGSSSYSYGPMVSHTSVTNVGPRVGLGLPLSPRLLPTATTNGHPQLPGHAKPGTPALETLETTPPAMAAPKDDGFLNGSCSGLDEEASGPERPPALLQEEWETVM

As for `Cc1c(CCOc2ccc(C(=O)O)cc2)c2cc(Cl)ccc2n1C(c1ccccc1)c1ccccc1`, the Potency in experiment [1] is 10.5 µM (active). Besides, the Potency entry in [2], in experiment [3] and in experiment [4] was “inactive” each time.

Consider `CCOc1cc(C(=O)Nc2ccc(Cl)c(-c3nc4ccccc4[nH]3)c2)cc(OCC)c1OCC`, for which the Potency in [1] was 20.9 µM (active). Besides, the Potency result in experiment [5], in experiment [2] and in experiment [4] was “inactive” throughout. The IC50 (viability decrease) result in [6] is “inactive”.

`CC1(C)CNc2cc(NC(=O)c3cccnc3NCc3ccncc3)ccc21`: the values for the Potency in experiment [1] and in [7] were 5.26 µM (active) and 26.2 µM (active), respectively. Further, the Potency result in [5], in [2], in [3] and in experiment [4] was “inactive” in each case.

`CN(C)c1ccc(C2Nc3ccc4ccccc4c3C3=C2C(=O)CC(C)(C)C3)cc1Br` (centres undefined): the Potency in experiment [1] was 16.6 µM (active). The Potency entry in experiment [2] and in experiment [3] was “inactive” in each case.

Regarding `CC1(C)SCCN(S(=O)(=O)c2ccc(OCC#CCO)cc2)[C@@H]1C(=O)NO`, the Potency result in [1], in [5], in [2], in experiment [3], in experiment [4] and in experiment [7] was “inactive” each time.

For `O=C(Nc1nc2ccccc2n1CCN1CCOCC1)c1cccc([N+](=O)[O-])c1`, the Potency in experiment [1] is 18.7 µM (active). The Potency result in experiment [5], in [3], in experiment [4] and in experiment [7] was “inactive” each time. For the same molecule, the outcome in experiment [8], in experiment [9], in [10] and in [11] was inactive.

As for `C[C@]1(c2nc3c(C(N)=O)cccc3[nH]2)CCCN1`, the Potency in experiment [1] is 18.7 µM (active). Also, the Potency result in [5], in experiment [3], in experiment [4] and in [7] was “inactive” in each case. The IC50 (viability decrease) in [6] is 18.7 µM (active).

Take `COc1cc2nccc(Oc3ccc(NC(=O)NC4CC4)c(Cl)c3)c2cc1C(N)=O`: the Potency in experiment [1] was 1.05 µM (active). Further, the Potency result in [2], in experiment [12] and in experiment [3] was “inactive” each time.

For `CCOc1ccn(-c2ccc(F)cc2)c(=O)c1C(=O)Nc1ccc(Oc2ccnc(N)c2Cl)c(F)c1`, the results for the Potency in experiment [1], in experiment [5] and in [3] were 23.5 µM (active), 18.7 µM (active) and 14.8 µM (active), respectively. Further, the Potency entry in experiment [4] was “inactive”.

As for `O=c1[nH]c(-c2ccc(C(F)(F)F)cc2)nc2c1CSCC2`, the Potency in [1] is 23.5 µM (active). Also, the Potency entry in experiment [5], in experiment [2], in experiment [3], in [4] and in experiment [7] was “inactive” in each case.

On to `CCOc1cc(C=C2C(=O)N(c3ccccc3)N=C2C)cc(Cl)c1OCC(=O)OC`, for which the Potency in experiment [1] is 5.9 µM (active). Further, the Potency result in experiment [5], in [2], in experiment [3], in [4] and in experiment [7] was “inactive” throughout.

Regarding `O=C(O)CCc1ccc(NCc2cccc(Oc3ccccc3)c2)cc1`, the Potency entry in [1], in experiment [5], in [2], in experiment [3], in [4] and in experiment [7] was “inactive” each time. Moreover, the IC50 (viability decrease) entry in experiment [6] was “inactive”. The outcome in [13], in [14] and in experiment [10] was inactive.

`COc1ccc(CC2=NN3C([C@@H](CCc4ccccc4)[C@@H](C)O)=NC(C)C3C(=O)N2)cc1OC` (some centres undefined): the Potency result in [1], in [2], in [3], in experiment [4] and in [7] was “inactive” in each case.

As to `CCc1cc(Nc2nccc(-c3c(-c4ccc(OC)c(C(=O)Nc5c(F)cccc5F)c4)nc4ccccn34)n2)c(OC)cc1N1CCC(N2CCN(S(C)(=O)=O)CC2)CC1`, the values for the Potency in experiment [1] and in [4] were 16.6 µM (active) and 26.4 µM (active), respectively. The Potency entry in experiment [5], in [2], in experiment [3] and in [7] was “inactive” in each case.

Regarding `Cc1cc([C@@H](C)Nc2ccccc2C(=O)O)c2nc(N3CCOCC3)cc(=O)n2c1`, the Potency in [1] is 34 µM (active); in experiment [5] it was 9.35 µM (active); in [2], 14.8 µM (active); in experiment [7] it was 12 µM (active). The Potency entry in [4] is “inactive”.

Consider `COc1cccc2cc(-c3nc(C4CCC(C(=O)O)CC4)n4ncnc(N)c34)[nH]c12` (centres undefined), for which the Potency was 0.526 µM (active) in [1]; 0.833 µM (active) in experiment [5]; 0.372 µM (active) in experiment [2]; 296 nM (active) and 1.46 µM (active) and 1.3 µM (active) in experiment [3]. Moreover, the Potency entry in experiment [4] is “inactive”.

For `NC(=O)c1ccc(I)c([N+](=O)[O-])c1`, the Potency entry in experiment [1], in experiment [5], in experiment [2], in experiment [3], in experiment [4] and in [7] was “inactive” each time.

Consider `CCN(c1ccccc1)c1cc(NC)[n+](C)c(C)n1`, for which, in experiment [1], the Potency was 16.6 µM (active). Moreover, the Potency result in experiment [5], in experiment [2], in experiment [3], in experiment [4] and in experiment [7] was “inactive” throughout.

As to `Cc1cc(Nc2nc(N[C@@H](C)c3ncc(F)cn3)ncc2Cl)n[nH]1`, the Potency is 16.6 µM (active) in experiment [1]; 16.6 µM (active) and 1.03 µM (active) in experiment [3]. Besides, the Potency result in experiment [2] and in [4] was “inactive” each time.

Regarding `Cn1cc(-c2ccc3nnc(C(F)(F)c4ccc5ncccc5c4)n3n2)cn1`, in experiment [1], the Potency is 0.833 µM (active). Further, the Potency result in experiment [5], in experiment [3] and in experiment [4] was “inactive” each time. In addition, the IC50 (viability decrease) entry in experiment [6] was “inactive”.

As to `Nc1cccc(S(=O)(=O)N2CCCN(S(=O)(=O)c3ccc4c(c3)OCCO4)CC2)c1`, the Potency result in experiment [1], in [2], in experiment [12] and in experiment [7] was “inactive” each time. Also, the Potency in experiment [15] was 5.26 µM (active).

Turning to `COc1ccccc1-c1cccc(-c2c(O)c3cc(C#N)c(Cl)cc3[nH]c2=O)c1`, the Potency result in experiment [1], in experiment [5], in experiment [3] and in experiment [4] was “inactive” each time.

As for `O=C(O)[C@@H](c1ccc(OCc2ccc3ccccc3n2)cc1)C1CCCC1`, the Potency entry in experiment [1], in experiment [5], in experiment [2], in [3] and in experiment [4] was “inactive” each time.

Take `COc1ccc(-c2ccc3c(N4CCOCC4)nc(N4C[C@@H](C)O[C@@H](C)C4)nc3n2)cc1CO`: the Potency in [1] was 0.59 µM (active); in experiment [15], 1.05 µM (active); in experiment [2], 0.372 µM (active); in experiment [3], 0.296 µM (active).

The values above are taken from PubChem BioAssay (NCATS).
